Compound activity deposited in PubChem BioAssay by National Center for Advancing Translational Sciences (NCATS).
Most compounds without a hit are left out; they make up all but 1.8% or so of the library.
Vif-APOBEC3F blk: inhibitors of Vif-A3F interaction; Potency, µM (top dose mostly 46.1 µM), without a hit: at the highest dose activity, negative = active; HeLa A3F-eYFP + Vif (tagged APOBEC3F with the HIV-1 protein that degrades it), YFP fluorescence increase; 390,000 tested, 0.2% active; further: % of control where 0% means no effect; nearly all actives have a fitted effect of over 65% in size
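HeLa cells stably expressing A3F-eYFP plus Vif, plated and incubated overnight at 37 deg C, then exposed to compounds overnight at 37 deg C. Blocked degradation read as raised yellow fluorescence (Ex 488/Em 500-530).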
TrxR1 inh: blocks rat thioredoxin reductase 1; AID 588453; 390,000 tested, 1% active; recombinant rTrxR1, NADPH fluorescence consumption, selenite substrate; Potency, µM (titrated, usually from 114 µM), without a hit: top-dose activity change, negative = inhibition, most hits filed as inhibitors; O89049; further: on the % scale 0 is the no-effect control and ±100 the full control effect; nearly all actives have a fitted effect of over 65% in size
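Rat TrxR1 (90 nM in the dispensed reagent) was pre-reduced with 400 uM NADPH for 5 min at room temperature, then incubated with compound for 15 min. After 400 uM selenite was added, NADPH fluorescence (Ex 340/Em 450 nm) was followed for 8 min.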
Vif-APOBEC3G blk: inhibitors of Vif-APOBEC3G interaction; Q9HC16; HeLa A3G-eYFP + Vif (tagged APOBEC3G with the HIV-1 protein that degrades it), YFP fluorescence, overnight; Potency, µM (top dose mostly 46.1 µM), for inactives: top-dose activity, negative = active, actives largely listed as inhibitors; 410,000 tested, 0.076% active; further: on the % scale 0 is the no-effect control and ±100 the full control effect; nearly all actives have a fitted effect of over 60% in size
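Read-out is eYFP fluorescence (Ex 488/Em 500-530) from Vif-expressing HeLa A3G-eYFP cells; more signal means A3G escaped Vif-mediated degradation. Cells plated overnight, compound pinned in, incubated overnight at 37 deg C.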
TrxR1 substrate: rat thioredoxin reductase 1 substrate activity; O89049; purified TrxR1 substrate turnover, NADPH consumption readout; Potency, µM (doses to about 114 µM), for inactives: at the highest dose activity change, negative = substrate turnover; 390,000 tested, 0.01% active; further: on the % scale 0 is the no-effect control and ±100 the full control effect; nearly all actives have a fitted effect of over 50% in size
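Rat TrxR1, dispensed at 90 nM, was prereduced with 400 uM NADPH (final) for 5 min at ~22 deg C, then incubated with compound 15 min before 400 uM selenite. A first-read NADPH fluorescence drop versus no-compound background flagged substrates.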
VDR inhibitor: inhibitors of human vitamin D receptor; VDR-SRC2-3 peptide fluorescence polarization, 2 h; Potency, µM, for inactives: max response, negative = inhibition, hits mostly inhibitors; 400,000 tested, 0.93% active; further: on the % scale 0 is the no-effect control and ±100 the full control effect
Target sequence (P11473 whole entry, looked up): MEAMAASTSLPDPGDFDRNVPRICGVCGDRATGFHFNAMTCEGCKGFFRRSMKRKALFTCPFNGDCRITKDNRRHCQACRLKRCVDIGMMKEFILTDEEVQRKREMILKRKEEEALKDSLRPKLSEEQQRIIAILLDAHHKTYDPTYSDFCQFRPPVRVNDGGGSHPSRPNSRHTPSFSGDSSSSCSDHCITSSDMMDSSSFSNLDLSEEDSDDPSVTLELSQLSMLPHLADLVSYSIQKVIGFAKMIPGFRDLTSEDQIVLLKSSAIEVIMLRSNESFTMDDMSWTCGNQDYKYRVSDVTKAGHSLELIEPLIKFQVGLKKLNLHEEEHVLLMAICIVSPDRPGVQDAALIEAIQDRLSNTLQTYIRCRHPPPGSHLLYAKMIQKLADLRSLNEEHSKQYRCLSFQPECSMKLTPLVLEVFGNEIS
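The screen uses fluorescence polarization to detect compounds that interfere with recruitment of the SRC2-3 coactivator peptide to VDR; plates are read after 2 h at room temperature.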
* hit, by the source's call; i = inactive; u = inconclusive; x = no result shown; [ ] = dose if it differs, or a comment. The call rests on the fitted dose curve; in most records, active means well fitted curve in the direction sought with a large enough effect; inconclusive means small, poorly fitted or top-dose-only effect, or another doubt; inactive means no such curve, though single readings can be large; an effect the other way counts as inactive or inconclusive. Potency means the concentration at half of the fitted maximal effect.

SMILES	Vif-APOBEC3F blk	TrxR1 inh	Vif-APOBEC3G blk	TrxR1 substrate	VDR inhibitor
Cc1ccc2c(c1)cc1c(=O)n(CC(=O)NC3CCCCC3)nc(C)n12	-10%	19%	-4%	1%	16%
COc1ccc(-c2nn(C)c3sc(C(=O)Nc4cc(OC)c(OC)c(OC)c4)cc23)cc1OC	0%	13%	u	-6%	0%
CCc1ccccc1NC(=O)CN(C)Cc1c(O)ccc2ccccc12	-2%	40µM*	-16%	6%	u
O=C(Nc1ccc(Cl)cc1)Nc1ccon1	1%	12%	20µM*	2%	-3%
CC(C)C1Oc2ccccc2N(CC(=O)N(Cc2ccccn2)CC2CCCO2)C1=O (centres undefined)	-20%	19%	-8%	0%	4%
Cc1ccc2c(c1)sc(-c1ccc(N(C)C)cc1)[n+]2C	22µM*	0%[57.1 µM]	u	-15%	-24%
Cc1ccc(C)c(NC(=O)CSc2c3c(nc4ccc(Cl)cc24)CCCC3)c1	u	-9%	u	-9%	-20%
CC(=O)Oc1ccc(N2C(=O)C3C(C2=O)C2C=CC3C23CC3)cc1[N+](=O)[O-] (centres undefined)	0%	-15%	1%	2%	5%
COc1ccccc1-c1cncnc1-n1ccnc1	x	x	x	x	-13%
Cc1ccc2nccnc2c1	x	u	-15%	-11%	x
Cc1ccc(S(=O)(=O)N2CCCCC2)cc1NC(=O)Cn1ncc(Cl)c(Cl)c1=O	2%	50µM*	u	9%	1%
Cc1ccc2[nH]c(C)c(/C=C/c3cc[n+](C)cc3)c2c1	-372%	-18%	1.3µM*	-17%	-25%
COc1ccc(CCNC(=O)CS(=O)Cc2nc(-c3cccs3)oc2C)cc1OC (centres undefined)	2%	40µM*	-6%	3%	-18%
N#C/C(=C\c1ccncc1)c1nc2ccccc2[nH]1	u	-11%[57.1 µM]	u	-2%[57.1 µM]	0%
C(=C1C=c2ccccc2=C1)c1ccc(N=Nc2ccc(C=C3C=c4ccccc4=C3)cc2)cc1	x	9%	1%	-4%	x
COc1ccccc1NCC(=O)c1ccc(C)c(C)c1	u	21%	1%	5%	-8%
Cc1ccc2oc(C(=O)N(Cc3ccccc3F)C3CCS(=O)(=O)C3)c(C)c2c1 (centres undefined)	1%	6%	-1%	-10%	1%
Cc1ccccc1N1CC(c2nc3ccccc3n2Cc2ccc(Br)cc2)CC1=O (centres undefined)	0%	-7%	-10%	-4%	10%
Cc1ccc(Nc2nnns2)cc1C	-3%	4%[57.1 µM]	0%	14%[57.1 µM]	45µM*
CCCCn1c(N)c(N(CCOC)C(=O)c2cc(-c3ccco3)nc3ccccc23)c(=O)[nH]c1=O	-4%	50µM*	0%	6%	-10%
Cc1ccc(N=Cc2cccc(O)c2O)c(C)c1	x	32µM*	-16%	-8%	20µM*
S=C(NCCCN1CCOCC1)NCCCN1CCOCC1	-3%	-9%	-1%	-2%	u
Cc1onc(-c2ccccc2Cl)c1C(=O)NCc1ccco1	1%	50µM*	-5%	3%	-14%
Cc1ccccc1-c1nc(CS(=O)CC(=O)NCc2ccccc2)c(C)o1 (centres undefined)	-2%	-53%	-1%	11%[57.1 µM]	-16%
N#C/C(=C/c1ccncc1)c1nc2ccccc2s1	u	u	u	6%	71µM*
SMILES	Vif-APOBEC3F blk	TrxR1 inh	Vif-APOBEC3G blk	TrxR1 substrate	VDR inhibitor
CC(C)C[C@H](NC(=O)[C@H](Cc1cnc[nH]1)NC(=O)[C@@H](N)Cc1cnc[nH]1)C(=O)NCC(=O)NCC(=O)N[C@@H](C)C(=O)N[C@@H](CCCCN)C(=O)N[C@@H](CCC(N)=O)C(=O)N[C@@H](C)C(=O)NCC(=O)N[C@@H](CC(=O)O)C(=O)N[C@H](C(=O)O)C(C)C	x	x	x	x	10%
CC(=O)Nc1ccc(/C=C/c2ccncc2)cc1	x	8%	-5%	18%	x
COCCN(C(=O)COC(=O)CCc1nc2ccccc2s1)c1c(N)n(Cc2ccccc2)c(=O)[nH]c1=O	5%	-8%	0%	-6%	-9%
Cn1cc(/C=C2\SC(=O)N(c3ccccc3)C2=O)c2ccccc21	7.9µM*	3%[57.1 µM]	-19%	3%[57.1 µM]	9%
Cc1ccc(C2C3=C(CCCC3=O)Nc3[nH]c(=S)[nH]c(=O)c32)cc1 (centres undefined)	-16%	-20%[57.1 µM]	1%	-5%[57.1 µM]	89µM*
N#CC1=C(N)Oc2cc(N)ccc2C1c1ccc(F)cc1F (centres undefined)	22µM*	4%	13µM*	3%	4%
O=C(NC1CCCCC1)C(c1cccnc1)N(C(=O)CCl)c1ccccc1Cl (centres undefined)	13%	3%[57.1 µM]	1%	-19%[57.1 µM]	-6%
Cc1ccc(CNC(=O)[C@H](C)[C@H]2C[C@]2(C)[C@H](NC(=O)OCc2ccccc2)c2ccccc2)o1	2%	56µM*	-1%	-2%	-4%
Cc1ccc(N2CCN(C(=O)c3c(C)oc4nc(C)nc(N5CCCC5)c34)CC2)c(C)c1	-4%	-2%	2%	-6%	6%
CC(=O)NC1=C(Nc2ccc(N(C)C)cc2)C(=O)c2ccccc2C1=O	1%	-9%	-24%	-4%	50µM*
O=C1NC(=S)S/C1=C\C=C\c1ccc([N+](=O)[O-])o1	u	10µM*	u	-23%	16%
O=c1c(-c2ccc(Cl)cc2)nc2cnc(N3CCNCC3)nc2n1-c1ccccc1	x	x	x	x	-19%
O=C(CS(=O)c1ccc(C(F)(F)F)cc1[N+](=O)[O-])Oc1ccc(Cl)cc1 (centres undefined)	-5%	50µM*	-20%	-12%	50µM*
Cc1cc(Nc2cccc(C(F)(F)F)c2)nc2ccc(NC(=O)c3cccnc3)cc12	-4%	-2%	-20%	-9%	-1%
Cc1c(Nc2cc(Cl)c3nonc3c2[N+](=O)[O-])c(=O)n(-c2ccccc2)n1C	-4%	0.63µM*	0%	-7%[57.1 µM]	u
CCN(CC)C(=O)c1cc([N+](=O)[O-])cc2c1-c1ccc([N+](=O)[O-])cc1C2=C(C#N)C#N	10%	25µM*	0%	-4%	25µM*
O=C(O)/C=C/C(=O)NNC(=O)c1ccccc1Br	-5%	-4%	0%	2%	-12%
Cc1ccc2c(Cl)c(C)c(N3CCCC3)nc2n1	22µM*	-26%	2%	-15%	-17%
CC[C@H](C)[C@H](N)C(=O)N[C@H]1CCC(=O)NCC(C(=O)N[C@@H](Cc2ccc(O)cc2)C(=O)N[C@@H](CCCNC(=N)N)C(=O)N[C@@H](CC(C)C)C(=O)N[C@@H](CCCNC(=N)N)C(=O)N[C@@H](Cc2ccc(O)cc2)C(N)=O)NC(=O)[C@@H]2CCCN2C(=O)[C@@H](NC(=O)[C@@H](N)[C@@H](C)CC)CCC(=O)NCC(C(=O)N[C@@H](Cc2ccc(O)cc2)C(=O)N[C@@H](CCCNC(=N)N)C(=O)N[C@@H](CC(C)C)C(=O)N[C@@H](CCCNC(=N)N)C(=O)N[C@@H](Cc2ccc(O)cc2)C(N)=O)NC(=O)[C@@H]2CCCN2C1=O (some centres undefined)	x	x	x	x	10%
COC(=O)CSc1[nH]c2ccc(Br)cc2c1[N+](=O)[O-]	u	11µM*	-3%	6%[57.1 µM]	u
CC(=O)c1ccc(NC(=O)c2ccc3nc(-c4ccco4)c(-c4ccco4)nc3c2)cc1	16%	2.5µM*	-5%	1%	u
Cc1ccc(/C=c2\sc3nc(-c4cccs4)nn3c2=O)o1	u	u	-1%	-2%	35µM*
COCC(=O)N1CCC2(CCCN(c3ccc(-c4ccccc4)cc3)C2)CC1	x	x	x	x	50µM*
Cc1ccc(S(=O)c2ccc(NC(=O)C3CC3)cc2C#N)cc1 (centres undefined)	-2%	7%[57.1 µM]	0%	5%[57.1 µM]	71µM*
O=c1c(-c2ccc(F)cc2)nc2cnc(N3CCNCC3)nc2n1Cc1ccc(F)cc1	x	x	x	x	-6%
O=C(c1ccc(Cl)cc1Cl)n1nnc2ccccc21	x	x	x	x	3.5µM*
COc1ccc(N/C=C/c2nc(SC)nnc2C)cc1	22µM*	13%[57.1 µM]	-18%	4%[57.1 µM]	4%
